Experimental findings from PubChem BioAssay (EPA / NIEHS) are described below.

Records with an inconclusive call do not appear. Active and inactive are the calls of the source. Rule for the calls: active = hit-call score of the fitted dose curve at least 0.9, where 1 is the maximum; inconclusive = response in the unintended direction; inactive = score below 0.9.

The experiment can be described thus: CCTE_Shafer_MEA_dev_bursting_electrodes_number: CCTE's Neural Network Formation Assay for Number of Bursting Electrodes, Shafer Lab (AID 2284043). The protocol:
CCTE_Shafer_MEA_dev assay is conducted using Axion Biosystems 48 well microelectrode array (MEA) plates and Maestro recording system. Each well of the MEA plate contains a grid of 16 microelectrodes embedded in the culture surface. Electrically active cells, such as neurons, can be cultured over the electrodes, and electrical activity in these cells can be recorded extracellularly. The spontaneous firing of neurons is captured from each electrode on a microsecond timescale providing both temporally and spatially precise data. […] The CCTE_Shafer_MEA_dev assay uses primary cultures of rat cortical neurons. Recordings are made on days post-plating 5, 7, 9 and 12. As these cultures mature over time, neural networks develop functional activity and form cohesive networks in which electrical activity can be highly coordinated. CCTE_Shafer_MEA_dev_bursting_electrodes_number is 1 of 19 assay components of the CCTE_Shafer_MEA_dev assay. It measures the number of electrodes in a well with a burst rate of at least 1 burst (temporally-clustered group of action potential firing) every 2 minutes during a recording in a microelectrode array (MEA) using Axion Biosystems Maestro 768 channel amplifier with the AxIS adaptive spike detector. To collapse across multiple recordings made on days post-plating 5, 7, 9 and 12, the trapezoidal area-under-the-curve of the component is calculated.Data from the assay component CCTE_Shafer_MEA_dev_bursting_electrodes_number was analyzed into 1 assay endpoint. This assay endpoint, CCTE_Shafer_MEA_dev_bursting_electrodes_number, was analyzed in the negative analysis fitting direction relative to DMSO as the negative control and baseline of activity. Using a type of functional reporter, gain or loss-of-signal activity can be used to understand electrical activity.
On the day prior to culture, each well was coated thoroughly with 150 uL of 0.05% polyethyleneimine (PEI, Sigma Cat P3143) in 50 mM HEPES (Sigma Cat H7523) at a pH of 8. The plate was incubated at 37C for one hour. PEI was rinsed out with 500 uL of sterile water three times. Plates were stored at 4C until the day of culture. This culture was plated at a seeding density of 1.5 x 10^5 cells/well on a 48-well MEA plate, prepared as described above. Cells were administered via a 25 uL media/laminin ([…]; Sigma Cat L2020-1MG) drop directly onto the microelectrode array, as adding the cells with the laminin results in better attachment than pre-coating with laminin. After 2 hours, an additional 475 uL of cortical media was added and the cells returned to the incubator. Exposure starts at day 0 of plating and is continued over twelve days of network development until the experiment is terminated. Cells are fed with fresh medium on DIV 5 and 9, following the recordings on those days. The entire volume of media in the well is exchanged and any vehicle or compound treatment is renewed. Complete details are found in OP-NHEERL/ISTD/SBB/TJS/2015-03-r0 (available on request, email shafer.tim@epa.gov). Measurement of the electrical activity is non-invasive, and recordings can be made from the same plate over multiple different days of the culture. In cortical neurons, this allows for the measurement of extracellular action potentials over the period during which networks form in the MEA plate.
In the case of `Cn1c(=O)c2c(ncn2C)n(C)c1=O`, the result was inactive.
Still for that read-out and setting: as for `O=C1CCC(N2C(=O)c3ccccc3C2=O)C(=O)N1` (stereo not given), the entry is “inactive”.
The term AC50 denotes the concentration at which the activity in the assay is half-maximal. For `CNCc1ccc(NC(=O)c2c[nH]c3c2C(=O)CCC3)cc1`, the AC50 was 1980 nM (active).
Take `NC(=O)NO`: the call was inactive.
In the case of `Nc1nc2ncc(CNc3ccc(C(=O)N[C@@H](CCC(=O)O)C(=O)O)cc3)nc2c(=O)[nH]1`, the compound was called inactive.
As to `CCC(C)(C)C(=O)O[C@H]1C[C@@H](C)C=C2C=C[C@H](C)[C@H](CC[C@@H]3C[C@@H](O)CC(=O)O3)[C@H]21`, the AC50 was 1060 nM (active).
Regarding `COc1ccc(-n2nc(C(F)F)cc2-c2ccc(S(C)=O)cc2)cc1` (stereo not given), the AC50 is 10000 nM (active).
Consider `CC[C@H](C)C(=O)O[C@H]1C[C@@H](C)C=C2C=C[C@H](C)[C@H](CC[C@@H]3C[C@@H](O)CC(=O)O3)[C@H]21`, for which the AC50 is 1910 nM (active).
As to `O=P(OC(CCl)CCl)(OC(CCl)CCl)OC(CCl)CCl`, the compound was classed as inactive.
For the compound `CC[C@H]1OC(=O)[C@H](C)[C@@H](O[C@H]2C[C@@](C)(OC)[C@@H](O)[C@H](C)O2)[C@H](C)[C@@H](O[C@@H]2O[C@H](C)C[C@H](N(C)C)[C@H]2O)[C@](C)(O)C[C@@H](C)C(=O)[C@H](C)[C@@H](O)[C@]1(C)O`, the call was inactive.
